# PubChem BioAssay (Tox21)
# Several values for one entry are separate records, joined by “and”; a condition that tells them apart may be missing. Identical values can stand only once. Records with an inconclusive call do not appear. Where a call stands in place of a potency, no number is given. A structure can be active in one record and inactive in another. Activity calls are given as the source filed them. Unless noted, calls come from the whole dose curve; as a rule, active = well fitted curve in the direction sought with a large enough effect in the repeat runs; inconclusive = weak or mixed curves; inactive = no such curve, though single readings can be large; an effect the other way counts as inactive or inconclusive.
# Columns and labels:
# [1] = qHTS assay for small molecule agonists of the p53 signaling pathway (AID 651631; calls by dose curve; note: nearly all actives have a fitted effect of over 15% in size; note: potency is the fitted concentration of half-maximal effect)
# How it was run: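 We treat p53RE-bla HCT-116 cells with compounds for 16 h at 37 °C, add LiveBLAzer B/G FRET substrate for 2 h at room temperature, and measure fluorescence intensity.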
# [2] = qHTS assay for small molecules that induce genotoxicity in human embryonic kidney cells expressing luciferase-tagged ATAD5 (AID 651632); note: nearly all actives have a fitted effect of over 15% in size
# How it was run: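 A rise in luciferase signal from ATAD5-tagged HEK293T cells marks genetic stress. Cells were exposed to compounds for 16 hr at 37C, 5% CO2, then luciferase was quantified after a 30 min room-temperature incubation with Amplite.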
# [3] = qHTS assay for small molecule agonists of the p53 signaling pathway - cell viability (AID 651633; calls by dose curve;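 note: p53RE-bla HCT reporter cells with a stable beta-lactamase p53 reporter; series mostly up to about 83 µM; nearly all actives have a fitted effect of over 30% in size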)
# How it was run: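 Viability counter-read: CellTiter-Glo luminescence (30 min, room temperature) in the same p53RE-bla plates. These plates had been exposed to compounds for 16 h at 37 C.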
# [4] = qHTS assay for small molecule disruptors of the mitochondrial membrane potential - cell viability (AID 720634; calls by dose curve;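 note: human HepG2 liver cancer cells; series mostly up to about 83 µM; nearly all actives have a fitted effect of over 20% in size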)
# How it was run: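 Cytotoxicity was quantified from ATP content by CellTiter-Glo luminescence in the same wells as the MMP dye read-out. HepG2 (2,000 cells/well) were plated overnight and exposed to compounds for 1 hr at 37 C.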
# [5] = qHTS assay for small molecule disruptors of the mitochondrial membrane potential (AID 720635); note: potency is the fitted concentration of half-maximal effect
# How it was run: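 Mitochondrial membrane potential tracked with Mito-MPS dye, red aggregates (ex 540/em 590 nm) against green monomers (ex 490/em 535 nm). Compound treatment 1 hr at 37C, dye 30 min in HepG2.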
# [6] = qHTS assay to test for compound auto fluorescence at 590 nm (red) in HepG2 cells (AID 720674)
# How it was run: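 1 hr compound incubation on HepG2 cells, 37 C, 5% CO2; plate read ex 540 nm / em 590 nm; intensities reported as Rose Bengal sodium equivalents.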
# [7] = qHTS assay to test for compound auto fluorescence at 535 nm (green) in HepG2 cells (AID 720675)
# [8] = qHTS assay to test for compound auto fluorescence at 460 nm (blue) in HEK293 cells (AID 720678)
# How it was run: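 Measured: blue fluorescence (Ex 405/Em 460 nm) of compound-treated HEK293 cells, incubated overnight at 37C with 5% CO2 and scaled to triamterene equivalents.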
# [9] = qHTS assay to test for compound auto fluorescence at 590 nm (red) in HEK293 cells (AID 720679)
# How it was run: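 Using HEK293 cells at 2,000 per well, the screen added 23 nL of each compound after cell attachment and incubated overnight (37C, 5% CO2). The plate reader then captured red-label fluorescence, Ex/Em 540/590nm.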
# [10] = qHTS assay to test for compound auto fluorescence at 535 nm (green) in HEK293 cells (AID 720680)
# [11] = qHTS assay to test for compound auto fluorescence at 460 nm (blue) in HEK293 cell free culture (AID 720681)
# How it was run: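 Blue fluorescence (Ex 405/Em 460 nm, triamterene-equivalent) was read immediately after pin transfer of compound or DMSO into medium (DMEM, 10% FBS) without cells.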
# [12] = qHTS assay to test for compound auto fluorescence at 535 nm (green) in HEK293 cell free culture (AID 720682)
# How it was run: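 Green-channel intensity (Ex/Em 485/535 nm) was recorded from compound-treated wells containing only DMEM with 10% FBS. Fluorescein provided the equivalency standard.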
# [13] = qHTS assay to test for compound auto fluorescence at 590 nm (red) in HEK293 cell free culture (AID 720683)
# How it was run: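 Red-channel autofluorescence of compounds in culture medium (DMEM, 10% FBS), no cells, measured at 540/590 nm. Rose Bengal sodium is the reference fluorophore for equivalence.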
# [14] = qHTS assay to test for compound auto fluorescence at 590 nm (red) in HepG2 cell free culture (AID 720684)
# How it was run: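 Cell-free; medium MEM + 10% FBS; compound or DMSO added by pintool; read Ex 540/Em 590 nm; Rose Bengal sodium as red reference fluorophore.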
# [15] = qHTS assay to test for compound auto fluorescence at 535 nm (green) in HepG2 cell free culture (AID 720686)
# [16] = qHTS assay to test for compound auto fluorescence at 460 nm (blue) in HepG2 cells (AID 720687)
# How it was run: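 Blue-channel autofluorescence (Ex/Em 405/460 nm, triamterene-equivalent) was measured after 1 hr compound exposure at 37 C, 5% CO2. Cells were HepG2, plated overnight at 37 C in MEM plus 10% FBS.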
# [17] = biological target: Glucocorticoid receptor (Homo sapiens) (UniProt P04150); assay: qHTS assay to identify small molecule antagonists of the glucocorticoid receptor (GR) signaling pathway (AID 720692; active = well fitted inhibition curve with a large enough effect in the signal ratio in the repeat runs, not every such curve was filed as active; the % refers to the signal ratio)
# How it was run: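 Inhibition of dexamethasone-driven (5 nM final) beta-lactamase expression was measured in GRE-reporter HeLa cells over 18 h at 37C. Fluorescence was read after 2 h with the B/G FRET substrate at room temperature.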
# [18] = qHTS assay for small molecules that induce genotoxicity in human embryonic kidney cells expressing luciferase-tagged ATAD5 - cell viability (AID 651634; calls by dose curve; note: nearly all actives have a fitted effect of over 25% in size)
# How it was run: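 Cytotoxicity counter-readout: after 15.5 hr compound treatment at 37C, live-cell protease activity in ATAD5-luciferase HEK293T cells measured by CellTiter-Fluor fluorescence, 30 min development at 37C.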
# [19] = qHTS assay to test for compound auto fluorescence at 460 nm (blue) in HepG2 cell free culture (AID 720685)
# How it was run: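 Cell-free plates of MEM plus 10% FBS received 23 nL compound or DMSO vehicle; blue-channel (405/460 nm) intensity scored against triamterene as reference fluorophore.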
# [20] = biological target: Glucocorticoid receptor (Homo sapiens) (UniProt P04150); assay: qHTS assay to identify small molecule agonists of the glucocorticoid receptor (GR) signaling pathway (AID 720691; active = well fitted activation curve with a large enough effect in the signal ratio in the repeat runs, not every such curve was filed as active; the % refers to the signal ratio)
# How it was run: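 Agonist-mode qHTS in HeLa cells stably expressing a glucocorticoid-response-element beta-lactamase reporter. Fluorescence intensity read with FRET substrate (2 h, room temperature) after 18 h compound treatment at 37 C.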
# Chain of Glucocorticoid receptor (Homo sapiens) (P04150 whole entry, looked up): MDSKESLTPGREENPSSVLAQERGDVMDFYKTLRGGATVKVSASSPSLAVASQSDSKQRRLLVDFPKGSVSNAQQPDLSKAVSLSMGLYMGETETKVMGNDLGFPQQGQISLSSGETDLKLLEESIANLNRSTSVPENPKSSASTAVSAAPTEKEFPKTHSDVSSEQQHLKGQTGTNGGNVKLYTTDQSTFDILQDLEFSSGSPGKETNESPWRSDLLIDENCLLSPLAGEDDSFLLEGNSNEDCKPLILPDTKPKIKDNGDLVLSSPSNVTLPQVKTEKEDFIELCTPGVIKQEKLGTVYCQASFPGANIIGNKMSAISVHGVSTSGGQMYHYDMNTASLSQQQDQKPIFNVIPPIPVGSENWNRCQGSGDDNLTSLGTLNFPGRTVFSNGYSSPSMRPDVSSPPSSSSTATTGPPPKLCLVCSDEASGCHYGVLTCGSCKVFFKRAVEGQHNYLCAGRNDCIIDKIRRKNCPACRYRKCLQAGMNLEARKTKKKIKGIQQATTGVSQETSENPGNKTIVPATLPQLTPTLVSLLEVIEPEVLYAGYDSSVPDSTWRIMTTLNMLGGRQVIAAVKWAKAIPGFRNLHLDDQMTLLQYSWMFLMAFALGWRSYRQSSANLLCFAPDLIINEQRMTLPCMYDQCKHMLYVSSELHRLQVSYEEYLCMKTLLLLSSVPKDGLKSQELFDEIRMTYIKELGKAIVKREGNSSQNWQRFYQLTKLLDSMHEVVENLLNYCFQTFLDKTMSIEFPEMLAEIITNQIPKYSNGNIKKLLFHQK
SMILES,Potency [1],Potency [2],Potency [3],Potency [4],Potency [5],Potency [6],Potency [7],outcome [8],Potency [9],Potency [10],Potency [11],Potency [12],Potency [13],Potency [14],Potency [15],Potency [16],Potency [17],Potency [18],Potency [19],Potency [20]
C=CCCCCCCCCCC,inactive,inactive,inactive,inactive,inactive,inactive,inactive,inactive,inactive,inactive,inactive,inactive,inactive,inactive,inactive,inactive,inactive,,,
Nc1ccc(N)c(Cl)c1,inactive,inactive,inactive,inactive,,inactive,inactive,inactive,,inactive,inactive,inactive,inactive,inactive,inactive,inactive,inactive,inactive,inactive,inactive
NCCS(=O)(=O)O,inactive,inactive,inactive,,inactive and 7.13 µM (active),inactive,inactive,inactive,inactive,inactive,inactive,inactive,inactive,inactive,inactive,inactive,inactive,inactive,,inactive
Cc1ccc2c(c1)C(=O)OC2=O,inactive,inactive,inactive,inactive,inactive,inactive,inactive,inactive,inactive,inactive,inactive,inactive,inactive,inactive,inactive,inactive,inactive,,inactive,inactive
COC(=O)C(C)Oc1ccc(Oc2ncc(C(F)(F)F)cc2Cl)cc1 (centres undefined),inactive,inactive,inactive,,inactive,inactive,inactive,inactive,,inactive,inactive,inactive,inactive,inactive,inactive,inactive,,inactive,inactive,
CN(C)CCCN1c2ccccc2Sc2ccc(Cl)cc21,10.9 µM (active),inactive,inactive,inactive,,inactive,inactive,inactive,,inactive,inactive,inactive,inactive,inactive,inactive,inactive,,inactive,inactive,
Cc1ccc([N+](=O)[O-])c(C)c1,inactive,inactive,inactive,,,inactive,inactive,inactive,inactive,inactive,inactive,inactive,inactive,inactive,inactive,inactive,inactive,inactive,inactive,inactive
ClC/C=C/CCl,inactive,inactive,inactive,,inactive,inactive,inactive,inactive,inactive,inactive,inactive,inactive,inactive,inactive,inactive,inactive,,inactive,inactive,
